Screening data as filed in PubChem BioAssay.
Rows were chosen to be rich in hits. Some 13% of all compounds tested hit in one or more screens of this group.
UCHL1 block: inhibitors of human UCHL1 deubiquitinase; Ubiquitin carboxyl-terminal hydrolase isozyme L1 (Homo sapiens), P09936; purified UCHL1, Ub-rhodamine cleavage fluorescence; inhibition, % at 20 µM; 47,000 compounds, 0.2% hits
USP17 block: inhibitors of human USP17 deubiquitinase | purified USP17, Ub-rhodamine cleavage fluorescence, 3 h | inhibition, % at 50 µM | 47,000 compounds, 6.5% hits
USP8 inh: inhibitors of human USP8 deubiquitinase; Ubiquitin carboxyl-terminal hydrolase 8 (Homo sapiens), P40818; purified USP8, Ub-rhodamine cleavage fluorescence, 30 min; inhibition, % at 20 µM; 47,000 compounds, 4.2% hits
USP7 inh: inhibitors of human USP7 deubiquitinase; 47,000 compounds, 0.3% hits; inhibition, % at 20 µM; purified USP7, Ub-rhodamine cleavage fluorescence; Ubiquitin carboxyl-terminal hydrolase 7 (Homo sapiens), Q93009
USP30 inh: inhibitors of human USP30 deubiquitinase | Ubiquitin carboxyl-terminal hydrolase 30 (Homo sapiens), Q70CQ3 | purified USP30, Ub-rhodamine cleavage fluorescence | inhibition, % at 25 µM | 47,000 compounds, 5.3% hits
Target sequence (Q70CQ3 whole entry, looked up): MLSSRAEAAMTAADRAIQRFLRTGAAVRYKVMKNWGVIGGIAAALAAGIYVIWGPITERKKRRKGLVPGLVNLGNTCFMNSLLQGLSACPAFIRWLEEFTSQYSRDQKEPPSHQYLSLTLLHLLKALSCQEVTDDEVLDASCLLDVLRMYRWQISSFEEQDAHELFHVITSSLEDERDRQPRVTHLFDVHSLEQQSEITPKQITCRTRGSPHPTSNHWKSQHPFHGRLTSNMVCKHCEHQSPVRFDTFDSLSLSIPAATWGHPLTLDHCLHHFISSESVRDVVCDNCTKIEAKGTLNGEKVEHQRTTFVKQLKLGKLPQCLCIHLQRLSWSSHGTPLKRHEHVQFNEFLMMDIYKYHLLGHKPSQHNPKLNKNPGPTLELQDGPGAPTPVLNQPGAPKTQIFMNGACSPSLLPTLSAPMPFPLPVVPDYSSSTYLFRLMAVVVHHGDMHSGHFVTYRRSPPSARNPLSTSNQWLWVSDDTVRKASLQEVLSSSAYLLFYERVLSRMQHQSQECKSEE
USP10 inh: inhibitors of human USP10 deubiquitinase. AID 1645856, 2021. Ubiquitin carboxyl-terminal hydrolase 10 (Homo sapiens), Q14694. purified USP10, Ub-rhodamine fluorescence, 60 min. inhibition, % at 20 µM. 47,000 compounds, 1.1% hits
Large screens that a line does not name were inactive. Cut-off read from the data, not from the text of the source: active = inhibition above about 30%; inactive = the rest.

Cc1cc(N2CCN(c3ncccn3)CC2)nc2ccc(NC(=O)Cn3nc([N+](=O)[O-])c(Br)c3C)cc12	USP17 block 64, USP30 inh 68, USP10 inh 33
COc1ccc(C(=O)CC2(O)C(=O)N(Cc3ccccc3)c3ccccc32)c(OC)c1 (configuration not stated)	none
Cc1cc2ncc3c(n2n1)CCN(c1ccc([N+](=O)[O-])cc1)C3	USP17 block 32.6
CC(OC(=O)c1cccc(N(C)C)c1)C(=O)Nc1ncc(Cl)cc1Cl (configuration not stated)	UCHL1 block 75
Cc1csc(-c2cn(CC(=O)Nc3ccc(C)c(F)c3)cn2)n1	none
Oc1cc(O)cc(/C=C/c2ccc(O)c(O)c2)c1	USP17 block 40.1, USP30 inh 30.8
CCOc1ccc(NS(=O)(=O)c2c[nH]c3ccc([N+](=O)[O-])cc23)cc1	USP17 block 53, USP30 inh 63
Cc1cc(=O)n2c(n1)NC(N1CCOCC1)=NC2c1ccccn1 (configuration not stated)	none
COC(=O)[C@H](Cc1ccc(O)cc1)NC(=O)c1ccc(Cl)cc1	none
COC(=O)c1ccc(NC(=O)CSc2nc3ncc(Cl)cc3[nH]2)cc1	none
C=C1CCC[C@]2(C)C[C@H]3OC(=O)C(CN4CCC(C(=O)OCC)CC4)[C@H]3CC12 (some centres not stated)	none
Cc1nc2nc(C(c3ccccc3)c3ccccc3)[nH]n2c(=O)c1Cc1ccccc1	USP17 block 45.0, USP10 inh 33.8
CCOc1ccccc1Nc1nc2ccccc2n2cnnc12	USP17 block 38.6
CCCCOc1ccc(C(=O)Nc2c3c(nn2-c2ccccc2C)CSC3)cc1	USP17 block 46
CN1C(=O)c2ccccc2C(C(=O)Nc2nc3ccccc3s2)C1c1cccs1 (configuration not stated)	USP17 block 37
COc1cccc2[nH]c(C(=O)NCC(=O)Nc3ccc4c(c3)OCO4)cc12	USP17 block 40.5
CC(=O)Nc1ccc(NC(=O)CCC2COc3ccccc3O2)cc1C (configuration not stated)	none
COCCN1C(=O)c2ccccc2C(C(=O)Nc2cc(C)ccn2)C1c1cccs1 (configuration not stated)	USP30 inh 33
Cc1ccccc1CNC(=O)CCn1cnc2c(-c3ccccc3)noc2c1=O	USP8 inh 37.9, USP30 inh 42.9
CC1=C(O)C(=O)C(C2=C(O)C(=O)C(C)=C(O)C2=O)=C(O)C1=O	none
O=C(O)c1cccc(S(=O)(=O)NCc2ccc3c(c2)OCO3)c1	USP30 inh 35
O=C(NCCCc1nc2ccccc2n1Cc1c(Cl)cccc1Cl)c1ccco1	USP17 block 74
CC1Cc2ccccc2N1S(=O)(=O)c1cccc(C(=O)NCc2ccc3c(c2)OCO3)c1 (configuration not stated)	USP8 inh 39
COc1ccc2c(c1)CCc1c-2n[nH]c1C(=O)N1CCN(C)CC1	none
Cc1noc(C)c1CN1CCC2(CC1)CCn1c(-c3ccnn3C)cnc12	none
Cn1ccc(-c2cc(C(=O)NCc3ccccn3)c3ccccn23)n1	USP8 inh 36
N#Cc1cccc(C(=O)Nc2ccc([C@H]3OCC(=O)N[C@@H]3CO)cc2)c1	USP17 block 38.6, USP30 inh 37.4
C=C1CCC[C@]2(C)C[C@H]3OC(=O)C(CN(C)CC(O)c4ccc(O)cc4)[C@H]3CC12 (some centres not stated)	none
CCc1[nH]c(=O)cc2cc(OC)c(OC)cc12	UCHL1 block 48.2, USP17 block 94.4, USP8 inh 90.6, USP30 inh 81.7, USP10 inh 79.5
CN1CCCC12CCCN(C(=O)c1ccc(Cl)cc1)C2 (configuration not stated)	none
Cc1ccc(NC(=O)CSc2nnc(Cc3cccc4ccccc34)n2C)c(C)c1	USP17 block 38.8
C[C@]12C(=O)N(c3ccccc3C(=O)NCCc3ccc(F)cc3)C(=O)N1CCc1c2[nH]c2ccccc12	none (no result: USP17 block)
COCCN1C(=O)c2ccccc2C(C(=O)Nc2ccccn2)C1c1cccs1 (configuration not stated)	none
C=C1CCC[C@]2(C)C[C@H]3OC(=O)[C@H](CNCCc4ccccc4OC)C3CC12 (some centres not stated)	USP30 inh 47
Nc1c(-c2ccccn2)nsc1C(=O)NCc1ccccc1F	none
Cc1ncc(-c2ccccn2)c(-c2ccc(CNC(=O)CCN3CCOCC3)cc2)n1	none
COc1ccc(CNC(=O)Cn2cnc3c(c(C)c(C)n3-c3ccccc3)c2=O)cc1	USP30 inh 36
Cc1sc(NC(=O)Cn2nnc3ccccc32)nc1-c1ccc2c(c1)CCN2C(=O)C1CCCCC1	USP17 block 31
CC(C)OC(=O)c1cc2c(ccn2-c2ccc(F)cc2)n1CC(=O)N(C)C1CCCCC1	USP8 inh 60
CCC1OC(O)(C(C)C(O)C(C)C2OC(=O)/C(C)=C/C(C)=CC(C)C(O)C(C)C/C(C)=C/C=C/C2OC)CC(OC(=O)/C=C/C(=O)NC2=C(O)CCC2=O)C1C (configuration not stated)	USP17 block 74, USP10 inh 39
N=C1/C(=C/c2cn(Cc3ccccc3F)c3ccccc23)C(=O)N=C2SC(C(F)(F)F)=NN12	USP8 inh 47.6, USP7 inh 40.9, USP10 inh 50.6
COc1ccc(OC)c(NC(=O)c2cc(-c3ccc(C)c(C)c3O)n[nH]2)c1	none
Cc1cc(C)cc(NS(=O)(=O)c2cc3c4c(c2)CC(=O)N4CCC3)c1	none
CC(C)Oc1ccc(C(=O)Nc2ccccc2F)cc1	none
Cc1ccccc1NC(=O)CNc1ccc(C#N)cc1	none
COc1ccccc1CNC(=O)C1c2ccccc2CC(=O)N1C(C)C (configuration not stated)	none
O=C(Cn1cnc2c(sc3ccccc32)c1=O)Nc1ccc(F)c(F)c1	none
CC(C)OC(=O)c1cc2c(ccn2C)n1CC(=O)N(Cc1ccccc1)c1ccc(F)cc1	USP8 inh 56.3
CCN1C(=O)c2cccnc2Sc2cc(NC(=O)c3ccc(Cl)s3)ccc21	none
O=C(Nc1ccccc1N1CCOCC1)C1CCCCN1S(=O)(=O)c1ccccc1 (configuration not stated)	none
Cc1ccc(OC(C)C(=O)N2CCN(Cc3cc(=O)n4ccsc4n3)CC2)cc1 (configuration not stated)	none
COc1ccc(N2CCN(c3nc4c(c(=O)[nH]c(=O)n4C)n3CCSc3ncccn3)CC2)cc1	none
Cc1cc(O)cc(=O)n1CC1CCCO1 (configuration not stated)	none
Cc1ccc(NC(=O)CSc2nnc(-c3ccncc3)o2)cc1C	none
COc1ccc([N+](=O)[O-])cc1NC(=O)COC(=O)c1ccc2[nH]c3c(c2c1)CCCC3	USP17 block 71, USP8 inh 60, USP30 inh 60, USP10 inh 50
CC(NC(=O)c1ccc(-c2nnc(-c3ccccc3)o2)cc1)c1ccc(S(C)(=O)=O)cc1 (configuration not stated)	USP17 block 71, USP30 inh 41
CCOC(=O)c1cc2c(ccn2C)n1CC(=O)N(Cc1ccccc1)c1ccc(F)cc1	USP8 inh 38.7
Cc1ccc2c(c1)c1ncn(Cc3nc(C)no3)c(=O)c1n2CC(=O)NCc1ccccc1	USP17 block 72, USP8 inh 35, USP30 inh 87, USP10 inh 30
